One may read the inhibition as how much of the control response was suppressed.

Structures are written as SMILES. The whole screen tested about 65,000 compounds, of which about 320 (0.49%) were called active.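 The calls were made as follows: active = the 320 compounds with the highest percent inhibition in the single-dose primary screen, excluding strongly autofluorescent ones (cut at about 32% in these data); inactive = the rest, inconclusive results apart.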 The sample as a whole holds a higher share of actives than the screen did.

The text below walks through data of PubChem BioAssay AID556 (SRMLSC, 2006).

This test concerns diphosphomevalonate decarboxylase (Streptococcus pneumoniae D39). Put plainly: S. pneumoniae DPM-DC inhibitors, primary screen, biochemical, PK/LDH-coupled NADH fluorescence (AID 556).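 As to inhibition: kinetic rate of NADH fluorescence loss reporting ADP formed by the decarboxylase; 0% = full reaction rate with carrier and 100% = no-substrate background rate.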 The following applies: purified DPM-DC, at 10 µM.
Where [1] appears, read: stronger effect = higher value unless noted.
The mark [2] stands for this setting: measured here: pilot screen trials, stronger effect = higher value.

`Cc1ccc(OS(=O)Nc2cccc3nccnc23)cc1` (centres undefined): under setting [1], the inhibition result is “inactive”.
Turning to `CCCCSc1nnc(-c2ccc(NC(=O)CC)cc2)n1C`, the inhibition under setting [1] was 6% (inactive).
Turning to `CC1CCc2sc3nc(N4CCN(CCO)CC4)n4ncnc4c3c2C1` (centres undefined), the inhibition entry under setting [1] is “inactive”.
Consider `N#Cc1c2c(c(N3CCN(CCO)CC3)n3c1nc1ccccc13)CCCC2`, for which the inhibition result under setting [1] was “inactive”.
In the case of `CCC(=O)N(Cc1cc2cc(OC)ccc2[nH]c1=O)c1ccccc1C`, under setting [1], the inhibition was 16% (inactive).
`O=C(Cn1c(=O)n(Cc2ccco2)c(=O)c2ccccc21)NCC1CCCO1` (centres undefined): the inhibition entry under setting [1] is “inactive”.
Consider `O=C(CSc1nc2ccccc2o1)N1CCN(c2ccc(Cl)cc2)CC1`, for which, under setting [1], the inhibition was 0.5% [measured here: pilot screen trials, stronger effect = higher value] and the molecule was called inactive.
For `CC(CNC(=O)c1ccc(Br)o1)NC(=O)c1ccc(Br)o1` (centres undefined), the inhibition under setting [1] is 2% (inactive).
The same measure, in the same setting: next, `CCc1nnc(NC(=O)c2cccs2)s1`: 5% (inactive); `CCCn1c(SCC(=O)Nc2cccc(C(=O)OCC)c2)nnc1-c1ccoc1C`: 2% (inactive).
Take `CCC1=[N+]([O-])C(C)(/C(C)=N\O)N(O)C1(C)C` (centres undefined): the inhibition entry under setting [1] was “inactive”.
Same read-out and setting: next, `c1coc(-c2nc3nc4ccccc4n3nc2-c2ccco2)c1`: 4% (inactive).
On to `CN(c1nc2ccccc2n2c(-c3ccco3)nnc12)S(=O)(=O)c1ccccc1`, for which the inhibition under setting [1] was 48% (active).
On to `CC(=O)Nc1ccc(S(=O)(=O)N2CCCC2C(=O)O)cc1` (centres undefined), for which the inhibition entry under setting [1] is “inactive”.
As for `CCOc1cccc(-n2nnnc2-c2ccc(OC)cc2)c1`, under setting [1], the inhibition is 4.5% [measured here: pilot screen trials, stronger effect = higher value] and the call was inactive.
As for `O=C(Cc1cccs1)N1CCCC(c2nc(-c3ccc(S(=O)(=O)N4CCCC4)cc3)no2)C1` (centres undefined), the inhibition entry under setting [1] was “inactive”.
Still for that read-out and setting: next, `CCOC(=O)c1ccc(N2C(=O)CC(N3CCC(C(=O)OCC)CC3)C2=O)cc1` (centres undefined): “inactive”; `O=C(NC12CC3CC(CC(C3)C1)C2)N1CCCC(CO)C1` (centres undefined): “inactive”; `CC(=O)Oc1cc2c(C(=O)NCCN3CCOCC3)c(C)oc2c2ccccc12`: “inactive”.
With `CN(C)c1ccc(NC(=O)c2ccncc2)c2ccccc12`, under setting [1], the inhibition is 0% [measured here: pilot screen trials, stronger effect = higher value] and the call was inactive.
Turning to `Cn1c(=O)[nH]c(=O)c2c1nc(CN1CCN(c3ccccc3F)CC1)n2CCc1ccccc1`, the inhibition result under setting [1] is “inactive”.
On to `Cc1cc(C)n(C(=O)c2ccc(C)c(S(=O)(=O)N3CCOCC3)c2)n1`, for which the inhibition entry under setting [1] is “inactive”.
Still for that read-out and setting: the value for `COc1ccc(-c2c3c(=O)n(C)c(=O)n(C)c3cn2NC(C)=O)cc1` was 20% (inactive).
As to `Cc1cccc(C2c3c(n(C)c(=O)n(C)c3=O)N=C3c4ccccc4C(=O)C32)c1` (centres undefined), the inhibition is, setting by setting: (stronger effect = higher value) 4% (inactive); under setting [2], 1%.
Take `COc1ccc(C2C3=C(OC(C)=O)c4ccccc4C3=Nc3c2c(=O)n(C)c(=O)n3C)cc1` (centres undefined): the inhibition is, setting by setting: (stronger effect = higher value) 70% (active); under setting [2], 3.5%.
Consider `O=C(O)c1cc(S(=O)(=O)N2CCCCCC2)c(Cl)cc1Cl`, for which, under setting [1], the inhibition entry is “inactive”.
Still for that read-out and setting: the value for `COc1ccccc1N1CCN(C(=O)c2ccc(S(=O)(=O)N3CCCCC3)cc2)CC1` was “inactive”; that for `COC(=O)c1cccc(NC(=O)CN2CCC(NC(=O)c3cc(OC)c(OC)c(OC)c3)CC2)c1` was “inactive”; that for `O=C(Nc1cccc2cccnc12)c1cccc(N2C(=O)CCC2=O)c1` was 3% (inactive).
Still for that read-out and setting: next, `C=C(C)CSc1nc(N)c2c3c(sc2n1)CCC3`: 6% (inactive); `COc1cc(Cl)c(C)cc1NC(=O)CSc1nnc(-c2cccnc2)n1Cc1ccco1`: “inactive”.
On the same count and under the same terms, the value for `O=C(Nc1ccccc1F)c1cc(S(=O)(=O)N2CCCCC2)cs1` was “inactive”; that for `COc1ccc(-c2c(C)nn3c(N4CCC(C(=O)N5CCCCC5)CC4)cc(C)nc23)cc1OC` was “inactive”.
Regarding `CCCS(=O)(=O)Nc1c(C(=O)O)[nH]c2ccccc12`, under setting [1], the inhibition was 8% [measured here: pilot screen trials, stronger effect = higher value] and the outcome was inactive.
Turning to `Cc1ccc(C)c(N2CCN(C(=O)CCCCn3c(=O)[nH]c4ccccc4c3=O)CC2)c1`, the inhibition result under setting [1] was “inactive”.
On the same count and under the same terms, the value for `COc1ccc(C(C)=O)cc1COC(=O)Cn1cnc2ccccc2c1=O` was “inactive”; that for `O=S(=O)(c1ccc(F)cc1)N1CCN(Cc2ccccc2C(F)(F)F)CC1` was “inactive”; that for `CCOc1c(N2CCCCC2)c(=O)c1=O` was “inactive”.
`O=C(CSCc1cccs1)N1CCCC1`: under setting [1], the inhibition was 0% [measured here: pilot screen trials, stronger effect = higher value] and the molecule was classed as inactive.
In the case of `Cc1c2cn[nH]c(=O)c2c(C)n1Cc1ccc(F)cc1`, the inhibition result under setting [1] is “inactive”.
Turning to `CCS(=O)(=O)n1nc(-c2ccccc2)nc1SCc1ccccc1`, the inhibition entry under setting [1] is “inactive”.
Turning to `CC1=C(C(=O)Nc2ccccc2)C(c2cccs2)C(C#N)=C(SCC#N)N1` (centres undefined), the inhibition by setting is: (stronger effect = higher value) 1% (inactive); under setting [2], 3%.
For the molecule `CC1CCCN(Cc2nc3c(c(=O)n(C)c(=O)n3C)n2CC(=O)c2ccccc2)C1` (centres undefined), the inhibition result under setting [1] is “inactive”.
On the same count and under the same terms, next, `Cc1cc(Nc2cccc(F)c2)n2ncnc2n1`: “inactive”.
As to `Cc1cc(C)c(C#N)c(SCc2[nH]nc3c2C(c2ccccc2)C(C#N)=C(N)O3)n1` (centres undefined), under setting [1], the inhibition is 0% [measured here: pilot screen trials, stronger effect = higher value] and the result was inactive.
Turning to `CC(C[N+](C)(C)C)OC(N)=O` (centres undefined), the inhibition (stronger effect = higher value) was 1% (inactive) and the inhibition under setting [2] was 0%.
On to `CCOC(=O)CSC1=C(C#N)C(c2ccco2)C(C(=O)OCc2ccccc2)=C(C)N1` (centres undefined), for which the inhibition under setting [1] was 11% (inactive).
As for `NC(=O)c1ccccc1NC(=O)c1ccccc1F`, the inhibition entry under setting [1] was “inactive”.
Same read-out and setting: next, `Cc1nc2ncnn2c(C)c1CCC(=O)N1CCN(C(=O)c2ccco2)CC1`: “inactive”.
Still for that read-out and setting: next, `O=C(c1ccccc1)c1ccc(OC(=O)N2CCCC2)cc1`: “inactive”; `COC(=O)c1ccccc1NC(=O)Cn1nc(C(F)(F)F)c2c1CCC2`: “inactive”; `CCN=C1SC(CC(=O)Nc2ccc(C)cc2)C(=O)N1CC` (centres undefined): “inactive”.
The same measure, in the same setting: next, `Cc1ccccc1Nc1nnc(C)c(=O)[nH]1`: 2% (inactive).
Consider `CCSc1nc2c(c(=O)[nH]1)C(c1cccnc1)C(C(=O)OC(C)C)=C(C)N2` (centres undefined), for which, under setting [1], the inhibition is 0% [measured here: pilot screen trials, stronger effect = higher value] and the call was inactive.
With `COc1ccc(NC(=O)CCNC(=O)Cn2ccc3ccccc3c2=O)c(OC)c1`, under setting [1], the inhibition was 1.5% [measured here: pilot screen trials, stronger effect = higher value] and the molecule was classed as inactive.
In the case of `CCOC(=O)CSc1nnc(NC(=O)c2cccc(S(=O)(=O)N3CCCC3)c2)s1`, under setting [1], the inhibition entry was “inactive”.
`C=CCNC(=O)c1ccc(C)c(Br)c1`: under setting [1], the inhibition result is “inactive”.
Same read-out and setting: the value for `CCN(CC)CCNC(=O)C1c2ccccc2C(=O)N(C)C1c1cn(C)c2ccccc12` (centres undefined) was “inactive”; that for `COc1ccccc1CNCc1cccs1` was “inactive”; that for `COC(=O)c1cc(C(=O)CSc2nc(C)cc(C)n2)ccc1O` was “inactive”.
For the molecule `CCOC(=O)Cc1csc(NC(=O)CN(C)S(=O)(=O)c2ccc3c(c2)CCC(=O)N3)n1`, under setting [1], the inhibition is 0% [measured here: pilot screen trials, stronger effect = higher value] and the outcome was inactive.
On to `COc1ccc(OC)c(CNC(=O)CCc2nc(-c3cccs3)no2)c1`, for which the inhibition entry under setting [1] was “inactive”.
Turning to `Cc1nnc(SCCCn2c(N3CCCCC3)nc3c2c(=O)[nH]c(=O)n3C)s1`, under setting [1], the inhibition is 1% [measured here: pilot screen trials, stronger effect = higher value] and the result was inactive.
As for `Cc1ccc(C(=O)OCC(=O)NCc2ccc3c(c2)OCO3)s1`, the inhibition under setting [1] is 14% (inactive).
Still for that read-out and setting: next, `CCCn1c(=O)c2ccccc2n2c(SCC(=O)/C(C#N)=C(\C)N)nnc12`: 34% (active).
As for `CCCn1cc(SCC(N)=O)c2ccccc21`, under setting [1], the inhibition was 0% [measured here: pilot screen trials, stronger effect = higher value] and the outcome was inactive.
In the case of `C=CCn1c(=O)c2ccccc2n2c(SCC(=O)N3CCCc4ccccc43)nnc12`, the inhibition result under setting [1] was “inactive”.
On the same count and under the same terms, next, `COC(=O)c1ccccc1NC(=O)CN(Cc1ccccc1)S(C)(=O)=O`: 5% (inactive); `CC(=O)c1ccc(N2C(=NC(=O)C(C)C)SC3CS(=O)(=O)CC32)cc1` (centres undefined): 14% (inactive); `CCOCCN(C=O)c1cccc(OC)c1`: “inactive”.
Still for that read-out and setting: the value for `COc1ccc(-c2ccnc(SCC(=O)N3CCOCC3)n2)cc1` was “inactive”; that for `COc1cc(NS(=O)(=O)c2ccc(NC(C)=O)cc2)cc(OC)c1` was “inactive”; that for `CCC(=O)Nc1sc(C(=O)N2CCCCC2)c(C)c1C#N` was “inactive”.
In the case of `O=C(CNC(=O)c1ccco1)OCC(=O)c1ccccc1`, the inhibition under setting [1] was 14% (inactive).
The same measure, in the same setting: next, `Cc1ccc2nc(NC(=O)C3CCN(S(=O)(=O)c4ccc5c(c4)oc(=O)n5C)CC3)sc2c1`: “inactive”; `CCS(=O)(=O)n1nc(-c2ccc(OC)cc2)nc1SC`: “inactive”; `Cc1ccccc1C(=O)Nc1cccc(-c2nnc(SCC(=O)O)n2C)c1`: 3% (inactive).
Still for that read-out and setting: next, `Cn1c(SCC(=O)N2CCOCC2)nnc1-c1ccc(NC(=O)c2ccccc2F)cc1`: 100% (active); `Cn1c(SCC(=O)Nc2cccc(O)c2)nnc1-c1ccc(S(=O)(=O)N2CCOCC2)cc1`: “inactive”.
As to `O=C1OC(NC(=O)c2ccccc2)C(N2CCOCC2)=C1Cl` (centres undefined), the inhibition under setting [1] was 9% (inactive).
Consider `CCOc1ccc(-n2c(SC(C)C(=O)OC)nc3c(c2=O)SCC3)cc1` (centres undefined), for which the inhibition under setting [1] was 1% (inactive).
For `O=C(NCc1ccccn1)c1cnc2sccn2c1=O`, the inhibition under setting [1] is 27% (inactive).
On the same count and under the same terms, next, `CC(C)Cc1cc(C(=O)Nc2cc(Br)ccc2O)no1`: “inactive”.
On the same count and under the same terms, next, `CCCC(C)n1[nH]c(=O)c2c(C)cc(C)nc21` (centres undefined): “inactive”.
With `Cc1nnc(SCC(=O)N(C(C)C)C(C)C)nc1C`, the inhibition reads like this: (stronger effect = higher value) 4% (inactive); under setting [2], 0%.
For the molecule `CC(C)(C)c1ccc(NC(=O)NCc2ccco2)cc1`, under setting [1], the inhibition result is “inactive”.
With `CCCn1c(SCC(=O)c2ccc3c(c2)OCCO3)nnc1C(C)C`, under setting [1], the inhibition is 4% (inactive).
Regarding `CS(=O)(=O)N1CCN(C(=O)Cc2ccccc2)CC1`, the inhibition result under setting [1] is “inactive”.
Consider `CC1(C)Cc2cccc(OCC(=O)Nc3nccs3)c2O1`, for which the inhibition entry under setting [1] is “inactive”.
The same measure, in the same setting: next, `CCOC(=O)C1CCCN(C(=O)c2sc3nc(C)nc(N4CCOCC4)c3c2C)C1` (centres undefined): “inactive”.
Take `O=C(CN1CCN(c2ccccn2)CC1)NCc1cccs1`: under setting [1], the inhibition result was “inactive”.
Turning to `CC(C)COC(=O)C1C2C=CC3(CN(C(C)c4ccc(Br)cc4)C(=O)C13)O2` (centres undefined), the inhibition is, setting by setting: (stronger effect = higher value) 22% (inactive); under setting [2], 0%.
